Source: PubChem BioAssay (National Center for Advancing Translational Sciences (NCATS))
Rows were chosen to be rich in hits. Some 6.3% of all compounds tested hit in one or more screens of this group.
TGFb SMAD3 inh – qHTS for Inhibitors of TGF-b. Potency, µM (doses to about 46.1 µM), inactives show at the highest dose activity, negative = inhibition, most hits filed as inhibitors. AID 588855, 2011. 1.2% of 410,000 active. HepG2 CAGA-GFP TGF-b/SMAD3 reporter, GFP fluorescence, 18 h; TGF-beta stimulated, 500 pg/mL final; note: % is set by controls: 0 for no effect and ±100 for the full control effect; nearly all actives have a fitted effect of over 65% in size
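Cell-based qHTS in HEPG2 carrying a CAGA-GFP Smad reporter; compounds added before 500 pg/mL final TGF-beta, 18 h incubation at 37 degrees C, GFP fluorescence quantified per cell by imaging cytometry.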
VP16 counter – VP16 counterscreen qHTS for inhibitors of ROR gamma transcriptional activity | Drosophila S2 Gal4-VP16 UAS-luciferase, luminescence, 20 h | Potency, µM (doses to about 53.6 µM), inactives show at the highest dose activity, negative = inhibition, actives largely listed as inhibitors | 3.5% of 310,000 active;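 note: Gal4-VP16 expression switched on by copper sulfate through the metallothionein promoter; % is set by controls: 0 for no effect and ±100 for the full control effect; nearly all actives have a fitted effect of over 50% in size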
S2 tox – Viability Counterscreen for Primary qHTS for Inhibitors of ATXN expression. S2 cells (HEK-293 line with an ATXN2-luciferase reporter) viability, CellTiter-Fluor protease fluorescence, 24 h. Potency, µM (highest dose often 56.7 µM), usual class: cytotoxic. 0.49% of 400,000 active. AID 651635, 2014; note: nearly all actives have a fitted effect of over 40% in size
ATXN2 expr inh – Primary qHTS for Inhibitors of ATXN expression | 0.72% of 360,000 active | AID 1745845, 2022 | HEK-293 ATXN2-luciferase reporter, luminescence, 24 h | Potency, µM (series often up to 57 µM), inactives show at the highest dose activity change, negative = inhibition, most hits filed as inhibitors; note: % is set by controls: 0 for no effect and ±100 for the full control effect; nearly all actives have a fitted effect of over 55% in size
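qHTS (up to 57 uM final) was run with 24 h compound exposure of reporter cells at 37 °C. Each well was multiplexed: SteadyGlo luminescence measured ATXN2-luciferase expression after a fluorogenic Gly-Phe-AFC viability readout (25 uM final).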
HepG2 tox-1 – qHTS for Inhibitors of TGF-b: Cytotox Counterscreen; HepG2 CAGA-GFP viability, ATP luminescence, 18 h; Potency, µM (highest dose often 46.1 µM), for inactives: at the top dose activity change, negative = cytotoxicity, hits mostly cytotoxic; 0.76% of 410,000 active
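HepG2 CAGA-GFP cells (1000/well, DMEM with 1% FBS) received compound, then TGF-beta at 500 pg/mL final, and were incubated 18 hours at 37 degrees C. Viability was read by CellTiter-Glo luminescence. Media-only wells were set as complete cell-killing and DMSO as no toxicity.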
RORg inh – qHTS for inhibitors of ROR gamma transcriptional activity; Nuclear receptor ROR-gamma (Mus musculus), P51450; Drosophila S2 Gal4-RORgamma UAS-luciferase reporter, 20 h; Potency, µM (doses to about 53.6 µM), inactives show top-dose activity change, negative = inhibition, most hits filed as inhibitors; 5.4% of 310,000 active; note: % is set by controls: 0 for no effect and ±100 for the full control effect; nearly all actives have a fitted effect of over 60% in size
Target sequence (P51450 whole entry, looked up, the tested form may be a part): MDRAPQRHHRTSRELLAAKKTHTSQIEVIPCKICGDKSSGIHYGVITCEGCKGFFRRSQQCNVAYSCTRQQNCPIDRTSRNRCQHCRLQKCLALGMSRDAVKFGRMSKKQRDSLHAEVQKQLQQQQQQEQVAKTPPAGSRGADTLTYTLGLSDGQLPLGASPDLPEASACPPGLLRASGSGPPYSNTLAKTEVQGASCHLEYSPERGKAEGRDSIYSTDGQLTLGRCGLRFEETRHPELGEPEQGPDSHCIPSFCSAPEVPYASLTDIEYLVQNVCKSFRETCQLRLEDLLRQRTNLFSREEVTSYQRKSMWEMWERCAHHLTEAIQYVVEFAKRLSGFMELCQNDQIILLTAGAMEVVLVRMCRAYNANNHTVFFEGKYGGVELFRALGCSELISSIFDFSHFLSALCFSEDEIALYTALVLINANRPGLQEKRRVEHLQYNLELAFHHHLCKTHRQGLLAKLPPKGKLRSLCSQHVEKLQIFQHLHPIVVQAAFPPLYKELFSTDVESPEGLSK
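Read-out: Photinus luciferase luminescence; inhibitors lower reporter signal. Insect Schneider cells with Gal4-ROR gamma fusion under metallothionein promoter, UAS reporter; 700 uM final copper sulfate induction, 20 hr, ambient temperature.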
TGFb CAGA inh – qHTS for Inhibitors of TGF-b: Confirmation of Cherry Picks; shares compounds with TGFb SMAD3 inh; HepG2 CAGA-GFP TGF-b reporter, GFP fluorescence, 18 h; cells stimulated with TGF-beta, 500 pg/mL; Potency, µM (titrated, usually from 46.1 µM), for the others: at the highest dose activity, negative = inhibition, usual class: inhibitors; 63% of 1,600 active; note: % is set by controls: 0 for no effect and ±100 for the full control effect; nearly all actives have a fitted effect of over 65% in size
HepG2 tox-2 – qHTS for Inhibitors of TGF-b: Cytotox Counterscreen for Cherry Picks; shares compounds with TGFb SMAD3 inh; HepG2 CAGA-GFP viability, ATP luminescence, 18 h; cells stimulated with TGF-beta, 500 pg/mL; Potency, µM (series often up to 46.1 µM), inactives show top-dose activity, negative = cytotoxicity, hits mostly inhibitors; 27% of 1,600 active; note: % is set by controls: 0 for no effect and ±100 for the full control effect; nearly all actives have a fitted effect of over 70% in size
CCL64 TGFb inh – qHTS for Inhibitors of TGF-b: CCL64 Cells Orthogonal Assay for Cherry Picks; CCL64 CAGA-GFP reporter, TGF-b stimulated, GFP fluorescence, 18 h; 41% of 1,600 active; Potency, µM (series often up to 46.1 µM), without a hit: at the highest dose activity, negative = inhibition, usual class: inhibitors; shares compounds with TGFb SMAD3 inh; note: nearly all actives have a fitted effect of over 65% in size
COP TGFb inh – qHTS for Inhibitors of TGF-b: Hit Validation in HepG2 Cells using COP promoter; shares compounds with TGFb SMAD3 inh; HepG2 COP-GFP TGF-b reporter, GFP fluorescence, 18 h; cells stimulated by added recombinant TGF-beta; Potency, µM (highest dose often 46.1 µM), for inactives: at the highest dose activity, negative = inhibition, actives largely listed as inhibitors; 3% of 1,600 active; note: nearly all actives have a fitted effect of over 70% in size
An asterisk follows results filed as active; i = inactive; ? = inconclusive; . = not tested or not shown; [ ] = remark or other dose. Calls come from the whole dose curve; as a rule, active = well fitted curve in the direction sought with a large enough effect; inconclusive = small, poorly fitted or top-dose-only effect, or another doubt; inactive = no such curve, though single readings can be large; an effect the other way counts as inactive or inconclusive. Potency is the fitted concentration of half-maximal effect.

SMILES	TGFb SMAD3 inh	VP16 counter	S2 tox	ATXN2 expr inh	HepG2 tox-1	RORg inh	TGFb CAGA inh	HepG2 tox-2	CCL64 TGFb inh	COP TGFb inh
Cc1ccc(C(=O)NCCc2nnc3n2CCN(Cc2ccc4ccccc4c2)CC3)c(C)c1	.	.	i	.	.	.	.	.	.	.
O=C(NC(c1ccccc1)c1c(O)ccc2ccccc12)c1ccccc1Cl (configuration not stated)	?	-6%	i	?	-77%	1%	.	.	.	.
CC1=CC(C)C(=O)N(CCN2CCOCC2)C(C)=C1 (configuration not stated)	7%	.	i	.	0%	.	.	.	.	.
Cn1c(NCC2CCCCC2)nc2cc(-c3ccsc3)sc2c1=O	?	.	i	-4%	-16%	.	23µM*	?	?	23%
Cc1ccc(Cl)cc1N1CCN(C(=O)Cn2ncc3c4ccccc4n(C)c3c2=O)CC1	24%	.	i	4%	13%	.	.	.	.	.
C[C@H](CO)N1C[C@H](C)[C@H](CN(C)S(=O)(=O)c2cccs2)Oc2ccc(NC(=O)Nc3ccc4c(c3)OCO4)cc2CC1=O	?	.	?	-24%	2%	.	?	-24%	-16%	9%
Cc1ccc2c(c1)N(C(=O)N1CCC(C(=O)NC3CCCCCC3)CC1)CCO2	?	.	.	.	-24%	.	.	.	.	.
CC(C)C[C@@H](CN1CCCC1CN1C(=S)NC[C@@H]1Cc1ccc(O)cc1)N1C[C@H](Cc2ccccc2)N(CCc2ccccc2)C1=S (some centres not stated)	?	.	i	-20%	-60%	.	?	-20%	?	27%
CN1CCN(C(=O)c2ccc(S(=O)(=O)N(C)c3ccccc3)cc2)CC1	0%	.	i	.	2%	.	.	.	.	.
COc1ccc(NC(=O)Nc2ccc(O)c3ccccc23)cc1	6.3µM*	.	?	?	-131%	.	?	-21%	16µM*	0%
CC(C)C[C@H]1CNC(=S)N1C[C@H]1CCCN1C[C@H](CC(C)C)N1C[C@H](Cc2ccc(O)cc2)N(CCc2ccccc2)C1=S	7.1µM*	.	7.1µM*	?	-97%	.	?	21µM*	23µM*	24%
CCc1ccc(S(=O)(=O)Nc2c(NC3CCCCC3)c3ccccc3oc2=O)cc1	16µM*	-29%	i	-12%	-25%	-9%	?	-6%	13%	-6%
CCOc1ccc(-n2cc(C(=O)c3cc(Cl)ccc3O)cc(C#N)c2=O)cc1	13µM*	15%[10 µM]	.	-27%	-22%	?	-81%	?	?	53%
Cc1ncc(CO)c(/C=N/NC(=O)c2cc(Br)ccc2O)c1O	19%	-8%	i	.	17%	-42%	.	.	.	.
Cc1cccc(N2CCN(C(=O)C3COc4ccccc4O3)CC2)c1C (configuration not stated)	11µM*	-7%	i	.	-37%	41%	16µM*	-16%	?	-3%
COc1cc(NC(=O)C2Cc3ccccc3CN2S(C)(=O)=O)cc(OC)c1 (configuration not stated)	11µM*	1%	i	-27%	25%	10%	-21%	-6%	-21%	8%
O=C1C(CO)C(CO)C(CO)C1CO (configuration not stated)	-3%	.	i	-4%	1%	.	.	.	.	.
NC(=O)CC(NC(=O)Cc1cccc2ccccc12)c1ccc(N2CCN(c3ccccc3)CC2)c([N+](=O)[O-])c1 (configuration not stated)	2%	-2%	i	2%	-21%	3%	.	.	.	.
COc1ccc(-c2nc(-c3ccc4c(c3)OCO4)[nH]c2-c2ccc(OC)cc2)cc1	-4%	-3%	?	-20%	-41%	-19%[10 µM]	23µM*	?	26µM*	63%
CC(C)(C)OC(=O)N1CCC(NC(=O)c2[nH]cnc2C(=O)Nc2ccccc2)CC1	13µM*	.	?	?	6%	.	?	?	?	22%
C=Cc1ccc(Cn2c(=O)n(CCCOC)c(=O)c3sccc32)cc1	2%	5%	i	-13%	4%	7%	.	.	.	.
CCc1ccc(NC(=O)CSc2nc(C)cc(COC)c2C#N)cc1	2%	.	i	4%	-15%	.	.	.	.	.
CCc1ccc(NC(=O)CC2C(=O)N(c3ccc(Cl)cc3)C(=O)N2Cc2ccco2)cc1 (configuration not stated)	?	.	.	.	-46%	.	.	.	.	.
CCOc1nc(NC(=O)NS(=O)(=O)Oc2ccccc2)nc(-c2ccccc2)n1	14%	.	i	24%	6%	.	.	.	.	.
O=C(c1cc(-c2ccccc2Cl)nc2ccc(Br)cc12)N1CCN(c2ccccn2)CC1	?	.	?	?	-27%	.	-30%	?	?	11%
CCSc1ccccc1C(=O)n1nnc2ccccc21	11µM*	?	i	-7%	-30%	?	5.8µM*	?	?	2%
Cc1noc(C)c1S(=O)(=O)Nc1ccc2c(c1)C(=O)N([C@@H](C)CO)C[C@H](C)[C@@H](CN(C)Cc1ccc(C(F)(F)F)cc1)OCCCC[C@H](C)O2	10µM*	.	.	?	-47%	.	?	?	33µM*	68%
CCOC(=O)C1=C[C@@H](C(C)(C)C)N(S(=O)(=O)c2ccc([N+](=O)[O-])cc2)[C@H]1c1ccccc1	?	.	i	-20%	-15%	.	?	-3%	?	-1%
